Screens: PubChem BioAssay, National Center for Advancing Translational Sciences (NCATS)
Hits are enriched below; roughly 2.4% of the tested compounds scored in any of these assays.
YjeE inh = YjeE (TsaE) inhibition, E. coli. AID 605. purified YjeE enzyme, qHTS inhibition assay. 0.05% of 71,000 active. P0AF67. Potency, µM
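Purified YjeE (10 uM) with BODIPY Texas Red-labeled ADP probe (2 uM); compounds pin-transferred, 15 min at room temperature. Binding inhibition read as decreased fluorescence polarization; ADP titration as control.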
BRCT inh green = inhibitors of human BRCA1 BRCT-phosphoprotein interaction (green fluorophore) | 0.05% of 75,000 active | Potency, µM (highest dose often 76.9 µM), usual class: inhibitors | BRCA1 BRCT-phosphopeptide binding, green fluorescence polarization | P38398
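Compounds were incubated for 12 min at room temperature with a complex of 100 nM fluorescein-tagged pBACH1 decapeptide and 250 nM His-tagged BRCT protein. Buffer was phosphate pH 7.3 with EDTA, DTT and Tween 20. Disruption of binding lowers the polarization signal.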
DNA Pol III inh = blocks replication by bacterial DNA polymerase III holoenzyme; AID 603; 0.25% of 71,000 active; reconstituted DNA polymerase III holoenzyme replication, biochemical; Potency, µM (top dose mostly 57.1 µM)
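Reconstituted *E. coli* holoenzyme (0.35 nM Pol III, 1 nM beta, 154 nM SSB, 2 nM primase) was preincubated with compound for 15 min at RT. Synthesis on 1.4 nM ssM13Gori ran 35 min, then was stopped with PicoGreen/EDTA and read as dsDNA fluorescence.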
Tau fil binding = tau filament binding; P10636; Potency, µM (titrated, usually from 57.1 µM); recombinant tau filaments, thioflavin S fluorescence, 15 h; filaments grown with octadecylsulfate alongside compound; 2% of 71,000 active;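 note: actives lower thioflavin S fluorescence by blocking filaments or displacing dye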
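Read-out: ThS fluorescence, 450 nm excitation/510 nm emission; lower signal marks blocked filament formation or displaced dye. Tau at 1 uM with 30 uM ODS, 10 uM ThS, 5 mM DTT, 100 mM NaCl, 10 mM HEPES pH 7.4; 15 h, 37 C.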
BRCT inh red = inhibitors of human BRCA1 BRCT-phosphoprotein interaction (red fluorophore); P38398; BRCT-phosphopeptide binding, red fluorescence polarization; Potency, µM (doses to about 76.9 µM), usual class: inhibitors; 0.03% of 75,000 active; AID 892
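Rhodamine-labelled pBACH1 10-mer (100 nM) bound to BRCT domain (100 nM) at pH 7.3; compounds incubated 12 min room temperature, polarization read. Free peptide defines full inhibition; unlabelled decapeptide titrated as control.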
Hsp90 Hop PPI = changes Hsp90-Hop TPR2A binding signal, up or down | 0.44% of 71,000 active | AlphaScreen TPR2A-His6 binding biotin-Hsp90 C-terminal peptide | Potency, µM (titrated, usually from 57 µM) | AID 595; active = well fitted curve in either direction with a large enough effect; inconclusive = small, poorly fitted or top-dose-only effect, or another doubt
tau ThS displ = tau filament binding by ThS displacement; shares compounds with Tau fil binding; recombinant tau filaments, Thioflavin S fluorescence displacement; Potency, µM; 40% of 60 active; AID 911; calls by dose curve
aSyn ThS displ = alpha-synuclein fibril binding by ThS displacement; AID 937; Potency, µM; 40% of 60 active; shares compounds with Tau fil binding; recombinant alpha-synuclein fibrils, ThS fluorescence displacement; calls by dose curve
Abeta ThS displ = displaces Thioflavin S from Abeta1-42 fibrils; shares compounds with Tau fil binding; Abeta1-42 fibrillization, thioflavin S fluorescence, overnight 37 C; Potency, µM; 50% of 60 active; AID 956; calls by dose curve
A number is an active result; n = inactive; u = inconclusive; x = no result shown; [ ] = remark or other dose. Unless noted, calls come from the whole dose curve; as a rule, active = well fitted curve in the direction sought with a large enough effect; inconclusive = small, poorly fitted or top-dose-only effect, or another doubt; inactive = no such curve, though single readings can be large; an effect the other way counts as inactive or inconclusive.

SMILES	YjeE inh	BRCT inh green	DNA Pol III inh	Tau fil binding	BRCT inh red	Hsp90 Hop PPI	tau ThS displ	aSyn ThS displ	Abeta ThS displ
N=C1C=CC(=C(c2ccc(N)cc2)c2ccc(N)cc2)C=C1	u	n[15.4 µM]	n[11.4 µM]	1.3µM	n[15.4 µM]	n[11 µM]	1.6µM	2.3µM	0.51µM
COc1ccc(C2c3c(oc4ccc(C)cc4c3=O)C(=O)N2c2cc(C)ccn2)cc1OC (configuration not stated)	n	n	n	u	n	n	x	x	x
COc1cccc2c1C(=O)c1c(O)c3c(c(O)c1C2=O)C[C@@](O)(C(=O)CO)C[C@H]3O[C@H]1C[C@@H](N)[C@H](O)[C@@H](C)O1.[W]	n	n[15.4 µM]	u	n[11.4 µM]	n[15.4 µM]	n[11 µM]	4.2µM	7.1µM	2.8µM
O=C(CN1C(=O)c2ccccc2C1=O)N1CCN(c2ccccn2)CC1	n	n	n	n	n	n	x	x	x
COc1ccc(OC2C(O)COC2/C=C/C#Cc2ccccc2)cc1 (configuration not stated)	x	n[15.4 µM]	x	x	n[15.4 µM]	x	x	x	x
CC(C)/C(=N/[N+](C)(C)C)c1ccccc1	n	n[15.4 µM]	n[11.4 µM]	n[11.4 µM]	n[15.4 µM]	n[11 µM]	x	x	x
Cc1ccc2nc(NC(=O)C3CCCN(S(=O)(=O)c4cccc5nonc45)C3)sc2c1 (configuration not stated)	n	n	n	u	n	n	n	u	n
